This is one part of a sample in which hits are shown more often than they occur.
Tg IFNy HTS = blocks Toxoplasma gondii growth in the presence of IFN-gamma | Toxoplasma gondii growth in IFN-gamma-treated host cells; active compounds read low | activity change, negative = inhibition, % (test concentration not listed) | 69,000 tested, 3.8% active | AID 1259416; in the data active = activity change below about -70%, passing the limit was not always enough;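 also: host cells are HeLa cells infected with Toxoplasma gondii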
Numbers without * were called inactive; i = inactive; ! = a repeat was not active.

SMILES	Tg IFNy HTS
Cc1cccc(CNC2=NCCNC23CCN(S(=O)(=O)c2ccc(C)c(C)c2)CC3)c1	13
CCc1ccc(OCc2ccccc2C(=O)Nc2ccc3nc(C)cc(N)c3c2)cc1	-74*
O=C(Cn1ncc2c(N3CCCCCC3)ncnc21)NCc1ccc(F)cc1F	-93*
C[C@@H]1CCCCO[C@H](CN(C)S(=O)(=O)c2ccccc2)[C@H](C)CN([C@@H](C)CO)C(=O)c2cc(NC(=O)Nc3ccc4c(c3)OCO4)ccc2O1	251
CCOC(=O)c1cccc(NC(=O)c2ccccc2OCC)c1	-34
O=C(CCC(=O)NC1CCCCCCC1)NCC(O)c1ccccc1 (stereo not given)	38
CCCCc1nc(Cl)c(CN2CCN(Cc3cccc(F)c3)CC2)[nH]1	-4
OC(CCN1CCCC1)(c1ccccc1)C1CCCCC1 (stereo not given)	-42
OCCOCCN1CCN(C(c2ccccc2)c2ccc(Cl)cc2)CC1 (stereo not given)	-97*!
CC1=C(C(=O)NCCCN2CCOCC2)C2(CCN(S(=O)(=O)c3cccs3)CC2)OC1=O	58
O=C(CCc1nc2ccccc2[nH]1)NCCc1ccc(C(F)(F)F)cc1	-5
N[C@H]1c2ccccc2[C@H]2CN(C(=O)c3cnccn3)C[C@H]21	39
C=CCn1c(=O)c(C(=O)NCCc2ccc(OC)c(OC)c2)c(O)c2ccccc21	390
Cc1ccc(CN2CCOCC3(CCN(Cc4nccn4C)C3)C2)s1 (stereo not given)	52
COc1cc2nccc(Oc3ccc(NC(=O)Nc4cc(C)on4)c(Cl)c3)c2cc1OC	-81*
CCN(CC)CCn1c(=O)c(Cc2ccc(OC)cc2)nc2ccccc21	-2
O=C(c1ccccc1)N1CCC2(COCc3cnc(NCc4ccco4)nc32)C1 (stereo not given)	-5
Cn1c(=O)c2nc3ccccc3nc2n(C)c1=O	-13
O=S(=O)(c1cccc(Cl)c1)N1CCc2nc(-c3ccccc3)sc2C1	1
COc1ccc(C2c3[nH]c4ccccc4c3CCN2C(=O)c2ccc(N(C)C)cc2)cc1 (stereo not given)	58
Cc1ccc(Nc2nc(C(=O)N(C)Cc3ccccc3)nc3ccccc23)cc1	-77*
Cc1nc(-c2ccc(Cl)cc2)sc1CCNC(=O)c1ccc(F)c(F)c1	-77*
CC(C)n1nccc1C(=O)N1CCC(O)(c2cccnc2F)CC1	-2
COc1ccc(C(=O)N2CCc3c([nH]c4ccccc34)C2c2ccc(F)cc2)cc1OC (stereo not given)	-32
CC(=O)Nc1ccc(Nc2nc(-c3nnc(-c4cccc(Cl)c4)o3)nc3ccccc23)cc1	69
SMILES	Tg IFNy HTS
O=C(c1ccc(Br)cc1)N1CCC2(CC1)Nc1cc(F)ccc1-n1cccc12	38
COc1ccc(N2CCCC2)cc1C(=O)O	-41
COc1ccc(-c2noc(COc3cccnc3C)n2)c(OC)c1OC	-26
COC[C@H]1CCC2C(CCN2C(=O)CCc2ccccc2)O1 (stereo not given in full)	-25
CN1CCOCC2(CCCN(C(=O)c3nn(C)c4ccccc34)C2)C1 (stereo not given)	-9
O=C(NC(NC(=S)Nc1ccc(F)c([N+](=O)[O-])c1)C(Cl)(Cl)Cl)C(c1ccccc1)c1ccccc1 (stereo not given)	-81*
Clc1ccc(-c2cc(-c3cccs3)c(-c3ccccc3)o2)cc1	141
Cc1cccc(-c2nc(Cn3nnc(-c4nc(-c5cccs5)no4)c3C)c(C)o2)c1	1
CCCn1ncc(C(=O)N2CCC(c3nc(C)c(C(C)=O)s3)CC2)c1C	11
CO[C@@H]1CN(C)C(=O)c2cc(NC(=O)C3CCCCC3)ccc2OC[C@@H](C)N(Cc2cccnc2)C[C@H]1C	1
CCN1c2cc(C)ccc2-n2cccc2C12CCN(C(=O)Nc1cccc(C(F)(F)F)c1)CC2	-111*
CN(C)C(=O)C1CCC2(CCN(S(=O)(=O)C3CC3)CC2)O1 (stereo not given)	4
CC1CCN(S(=O)(=O)c2ccc3c(c2)CCC(=O)N3CC(=O)N2CCCC2)CC1	11
Cc1ccccc1-c1cc(N2CCN(C)CC2)ncc1N(C)C(=O)C(C)(C)c1cc(C(F)(F)F)cc(C(F)(F)F)c1	-73*
Cn1cccc1C(=O)c1cccc(Br)c1	0
CC1=C(C(=O)NCCN2CCCCC2C)C2(CCN(S(C)(=O)=O)CC2)OC1=O (stereo not given)	27
N[C@@H]1c2ccccc2C2(CCN(C(=O)Cc3ccc4c(c3)OCO4)CC2)[C@H]1O	2
CC(C)CNC(=O)c1nc(-c2ccc(Cl)cc2)n2c1CCCCC2	-100*
Cc1ccc(CNC(=O)Cn2ncc3c(N4CCCCCC4)ncnc32)cc1	-44
Cn1c(=O)c2[nH]cnc2n(C)c1=O	112
CCN1CCCC1CNC(=O)c1ccc2c(c1)[nH]c(=O)n2Cc1ccc(OC)cc1 (stereo not given)	-30
CSc1ccc(C2c3[nH]c4ccccc4c3CCN2C(=O)c2ccc(N(C)C)cc2)cc1 (stereo not given)	-53
Cc1cc(C)cc(CNCC2COCc3c(C)nnn3C2)c1 (stereo not given)	11
Cc1ccsc1CN(C)C(=O)[C@@]12CC[C@@](C)(OC1=O)C2(C)C	32
CCCNC(=O)c1cc(-c2ccn[nH]2)n2ccccc12	33
SMILES	Tg IFNy HTS
COc1cccc(-n2c(=O)c(C(=O)NCc3ccc(F)cc3F)c(O)c3cccnc32)c1	50
O=C(OCc1ccccc1)N1CCOCCN(C(=O)OCc2ccccc2)CCOCC1	-15
c1ccc(N2CCCN(Cc3ccc(-n4ccnc4)cc3)CC2)cc1	15
O=C(Nc1cc(Cl)ccc1O)c1ccccc1CN1CCOCC1	155
Cc1ccc(C(=O)N2CCCC(Nc3ccc(F)cc3)C2)c(=O)[nH]1 (stereo not given)	7
CC(=O)N1CCN(CC2=CCN(CC(=O)NC3CC3)CC2)CC1	-3
COc1ccc(C)cc1NC(=O)Cn1ncc2c(N3CCCCCC3)ncnc21	-91*
Cc1nccn1CCCNC(=O)c1cccc(N2CCCCC2)c1	2
S=c1[nH]nc(-c2ccccc2Br)o1	1
Cc1n[nH]c(C)c1Cc1nc(CC2CCN(C)CC2)no1	-4
Cc1ccccc1S(=O)(=O)N1C[C@@H]2N[C@H](C1)C2c1ccc(-c2cccc(C#N)c2)cc1 (stereo not given in full)	-71*!
Cc1oc(C2CCN(S(=O)(=O)c3ccc(F)c(F)c3)CC2)nc1C(=O)N(C)C	14
CC(C)c1cc(C(=O)NCc2nc(-c3ccccc3)no2)n(C)n1	-100*
N#Cc1c(-c2ccccc2)cc(-c2ccc(Cl)cc2)nc1N	10
Cc1c(Nc2nc3nonc3nc2Nc2cccc(Cl)c2)c(=O)n(-c2ccccc2)n1C	-24
C#C[C@]1(O)CC[C@H]2[C@@H]3CCC4=CC(=O)CC[C@@H]4[C@H]3CC[C@@]21C	-68

Assay outcomes as filed in PubChem BioAssay.
